# Screening results from PubChem BioAssay.
# PfHsp40 yeast = rescue of PfHsp40-mediated yeast toxicity. S. cerevisiae expressing PfHsp40, growth rescue, ATP luminescence. growth rescue, % at 12.5 µM. 0.68% of 340,000 active. AID 504582; in the data active means growth rescue above about 28%, passing the limit was not always enough;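 further: yeast W303a lacking pdr1 and pdr3 grown in galactose medium; growth measured after three days at 30 °C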
# Sa ugtP lethal = compounds lethal to S. aureus RN4220 ugtP deletion mutant; OD600 growth, 16 h; growth inhibition, % (concentration not given with the values); 0.54% of 330,000 active; in the data active means growth inhibition above about 68%
# Mtb hypoxia inh = Mtb hypoxia fluorescent reporter inhibition; M. tuberculosis hypoxia-regulated fluorescent reporter, fluorescence; fluorescence inhibition, % (no concentration beside the values); 0.1% of 300,000 active; in the data active means fluorescence inhibition mostly above about 23%, no sharp cut-off; inactive means mostly below about 17%
# RN4220 kill = S. aureus RN4220 growth inhibition. AID 1259311. OD600, 16 h. inhibition, % (no concentration beside the values). 0.33% of 330,000 active; in the data active means inhibition above about 85%
# CCHF vOTU inh-1 = CCHFV vOTU protease inhibition | inhibition, % at 11.5 µM | Pep-AMC fluorescence | 0.55% of 370,000 active
# BH1578 lux ind = quorum light induction in luxS cqsA deficient V. cholerae. V. cholerae BH1578 lux reporter, luminescence, 6 h. activation, % at 18.7 µM. 0.16% of 350,000 active; in the data active means activation mostly above about 9.7%, no sharp cut-off
# CCHF vOTU inh-2 = confirmation of CCHF virus vOTU protease inhibitors; Recombinant CCHFV vOTU, Pep-AMC fluorescence; shares compounds with CCHF vOTU inh-1; inhibition, % at 11.5 µM; AID 686976; 17% of 1,900 active
# Hits are given with their value; 0 = inactive; ? = inconclusive; - = no result given. The list is not random: actives were taken first. Their share in the collection is about 1.7%. Unless noted, no stated cut-off is given here; in the data, active means inhibition above about 30%; inactive means the rest.
SMILES,PfHsp40 yeast,Sa ugtP lethal,Mtb hypoxia inh,RN4220 kill,CCHF vOTU inh-1,BH1578 lux ind,CCHF vOTU inh-2
O=[N+]([O-])c1cccc(-c2ccc(C=NNC(=S)NCc3ccco3)o2)c1,-,0,0,0,-,-,-
O=C(O)c1cccc(NC2=C(N3CCOCC3)C(=O)c3ccccc3C2=O)c1,0,0,0,0,79,0,93
CC(O)(c1ccc(F)c(F)c1)c1nc(-c2cccc(C(F)(F)F)c2)cs1 (stereo not given),-,-,-,-,39,0,0
C=C1C2CCC3[C@]4(C)CC(OC5OC(CO)C(OS(=O)(=O)O)C(OS(=O)(=O)O)C5OC(=O)CC(C)C)CC(C(=O)O)C4CC[C@]3(C2)C1O (stereo not given in full),-,0,0,0,-,-,-
Cc1ccc(S(=O)(=O)/N=C2/NC(=O)/C(=C/c3cc([N+](=O)[O-])ccc3O)S2)cc1,0,-,-,-,43,0,0
O=C(Nc1ccc(S(=O)(=O)Nc2nccs2)cc1)/C(=C/c1ccccc1Cl)NC(=O)c1ccccc1,0,-,-,-,32,0,0
O=C1Nc2ccccc2-n2nnnc2C1N1CCN(c2ccc(C(F)(F)F)cc2[N+](=O)[O-])CC1 (stereo not given),-,-,-,-,32.4,-,0
Cc1cc(C)n2nc(SCC(=O)NN=Cc3cccc(Br)c3)nc2n1,-,0,0,0,-,-,-
Cc1ccc(C(=O)c2ccccc2C(=O)O)c(O)c1,0,0,0,0,0,0,-
O=C(O)/C=C/c1ccc(S(=O)(=O)Nc2ccc3[nH]c(=O)[nH]c3c2)cc1,0,0,0,0,33.2,0,0
Cc1cc(=O)n2c3c(c4c(cc13)c(CN(C)C)cc(=O)n4C)OC2,0,-,-,-,90,0,51
O=C1C=C(Nc2cccc3cccnc23)c2ccccc2C1=O,0,-,-,-,37.9,0,0
CCCCNc1c2c(nc3c(-c4ccccc4)c(C)nn13)CCC2,0,0,0,0,30.1,0,0
CN(C)c1ccc(NC2=C(Cl)C(=O)c3ccccc3C2=O)cc1,?,0,0,0,56.4,0,0
CC(=O)N(C1=C(N)C(=O)c2ccccc2C1=O)c1ccccc1,0,0,0,0,73,0,64
Nc1cc2c(cc1Br)[nH]c(=O)c1ccccc12,0,-,-,-,100.5,0,83.7
COc1ccc(-n2c3nc4ccccc4nc3c3c(=N)oc(C)nc32)cc1,0,0,0,0,69,0,36
CCOC(=O)N1CCC(NC(=O)c2ccc(CS(=O)(=O)c3c(Cl)cccc3Cl)o2)CC1,0,0,-,0,0,0,-
Cc1ccc(OCCNS(=O)(=O)c2ccc(Cl)cc2)cc1,0,0,0,0,0,0,-
Cc1cccc(/C=N/NC(=O)C(C)Nc2cccc3ccccc23)n1 (stereo not given),0,-,-,-,115,0,0
CCCCCCc1nc(C(N)=O)c2[nH]c(=O)n(-c3ccc(OC)cc3OC)c2n1,0,0,0,0,30,0,0
Cc1ccc(C(=O)N/C(=C/c2cn(-c3ccccc3)nc2-c2ccccc2)C(=O)O)cc1,0,0,0,0,39,0,0
O=C(c1ccco1)[C@@H]1[C@@H]2C(=O)N(c3ccc(F)cc3)C(=O)[C@@H]2C2c3ccccc3C=CN21 (stereo not given in full),-,-,-,-,86,-,40
Cc1ccc(S(=O)(=O)N2[C@@H](c3ccc(C(C)(C)C)cc3)C(C(=O)O)=CC[C@H]2c2ccc(Cl)cc2)cc1,0,0,0,98.6,41.8,0,0
CCc1ccc(C2CC=C(C(=O)O)CN2S(=O)(=O)c2ccc(C)cc2)cc1 (stereo not given),-,0,0,0,-,-,-
SMILES,PfHsp40 yeast,Sa ugtP lethal,Mtb hypoxia inh,RN4220 kill,CCHF vOTU inh-1,BH1578 lux ind,CCHF vOTU inh-2
Nc1ccccc1C(=O)OCC(=O)N1CCc2ccccc21,0,-,-,-,0,0,-
CC1(OC(=O)C2CCCC2)C(=O)C=C2C=C(c3ccsc3)N(C(CO)CO)C=C2C1=O (stereo not given),0,0,0,0,31.5,0,0
Cc1ccc(C2=CCN(C)C(=O)N2c2ccccc2)cc1,-,-,-,-,0,-,-
O=C(NN=Cc1ccc(F)cc1)c1c(O)c2ccccc2[nH]c1=O,-,0,0,0,-,-,-
COc1ccccc1N(C)S(=O)(=O)c1ccc(C(=O)NNC(=O)c2ccccc2O)cc1,-,0,0,0,30,0,0
O=C(c1cccs1)N(c1cccc(Cl)c1)C1C=CS(=O)(=O)C1 (stereo not given),0,0,0,0,0,0,-
